Source: PubChem BioAssay (The Scripps Research Institute Molecular Screening Center)
PAFAH1B3 FP inh: blocks human PAF acetylhydrolase 1B catalytic subunit 3; recombinant PAFAH1B3, FP-rhodamine probe, fluorescence polarization; inhibition, % at 3.39 µM; 340,000 tested, 0.28% active;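 active = inhibition above the screen-wide average of all tested compounds plus 3 SD, cut at about 25% in these data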;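 also: 0% = enzyme with DMSO only and 100% = wells lacking PAFAH1B3 protein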
pPAFAH inh: pPAFAH (human) enzyme inhibition; Q13093; recombinant pPAFAH, FP-rhodamine probe fluorescence polarization; inhibition, % at 3.39 µM; 330,000 tested, 1.5% active;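 active = inhibition above the mean inhibition across the screen plus 3 SD, cut at about 25% in these data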;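 also: inhibitors block binding of the rhodamine activity-based probe so polarization drops; 0% = enzyme with DMSO and 100% = wells lacking pPAFAH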
DAGLB inh: diacylglycerol lipase beta (human) inhibition; Q8NCG7; HEK293T DAGLB membrane lysate, EnzChek fluorogenic substrate; inhibition, % at 5.17 µM; 340,000 tested, 0.059% active; AID 504411; in the data active = inhibition above about 34%;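 also: 0% = enzyme with vehicle and 100% = wells lacking enzyme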
Target sequence (Q8NCG7 whole entry, looked up): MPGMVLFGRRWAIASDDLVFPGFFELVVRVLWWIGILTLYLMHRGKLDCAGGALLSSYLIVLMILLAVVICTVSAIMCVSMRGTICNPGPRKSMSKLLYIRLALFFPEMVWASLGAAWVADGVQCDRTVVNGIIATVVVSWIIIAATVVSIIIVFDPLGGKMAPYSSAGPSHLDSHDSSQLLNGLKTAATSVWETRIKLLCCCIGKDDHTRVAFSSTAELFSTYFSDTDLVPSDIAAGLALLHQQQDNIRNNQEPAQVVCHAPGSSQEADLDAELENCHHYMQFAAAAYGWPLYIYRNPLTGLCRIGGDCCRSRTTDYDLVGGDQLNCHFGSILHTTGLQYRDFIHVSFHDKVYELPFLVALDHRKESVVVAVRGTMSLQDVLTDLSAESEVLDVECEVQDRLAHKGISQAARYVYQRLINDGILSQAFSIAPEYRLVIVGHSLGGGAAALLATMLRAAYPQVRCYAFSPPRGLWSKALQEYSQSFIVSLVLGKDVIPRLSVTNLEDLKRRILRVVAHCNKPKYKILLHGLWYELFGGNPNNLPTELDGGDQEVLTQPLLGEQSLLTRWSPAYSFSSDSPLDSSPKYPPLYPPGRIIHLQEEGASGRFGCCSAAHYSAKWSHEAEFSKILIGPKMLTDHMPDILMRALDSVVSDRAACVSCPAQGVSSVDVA
PAFAH1B2 inh: inhibitors of human PAFAH1B2 | 340,000 tested, 1.2% active | AID 492953 | inhibition, % at 3.39 µM | P68402 | recombinant PAFAH1B2, FP-rhodamine activity probe, fluorescence polarization;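 active = inhibition above the mean of all tested compounds plus 3 SD, cut at about 24% in these data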;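 also: 0% = enzyme with DMSO and 100% = wells lacking PAFAH1B2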
HTRA1 inh: blocks human HTRA1 serine peptidase. inhibition, % at 5.96 µM. Q92743. recombinant HTRA1, FP-rhodamine activity-based probe, fluorescence polarization. 340,000 tested, 0.5% active. AID 504803; in the data active = inhibition above about 36%;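 also: 0% = enzyme with DMSO and 100% = wells lacking enzyme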
PAFAH2 FP inh: PAFAH2 (human) inhibition; Q99487; recombinant PAFAH2, FP-rhodamine activity probe, fluorescence polarization; inhibition, % at 3.39 µM; 340,000 tested, 0.99% active;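 active = inhibition above the mean over all tested compounds plus 3 SD, cut at about 30% in these data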;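 also: inhibitors block probe labeling of enzyme so polarization drops; 0% = enzyme with DMSO and 100% = wells lacking PAFAH2 protein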
An asterisk follows results filed as active; . = no result shown; ! = repeats disagree. Sampled rows, rich in hits. Any-hit rate of the full collection: about 2.8%.

SMILES | PAFAH1B3 FP inh | pPAFAH inh | DAGLB inh | PAFAH1B2 inh | HTRA1 inh | PAFAH2 FP inh
CN(Cc1ccccc1)S(=O)(=O)c1ccc(S(=O)(=O)N(Cc2ccc(F)cc2)C2CCCC2)cc1 | 0 | -3 | -6 | 3 | 7 | 6
O=c1c2cc(Br)ccc2[nH]c(=S)n1Cc1ccccc1 | 10 | 26* | -7 | 8 | -20 | 1
COC(=O)Nc1sc(C(=O)N(C)C)c(C)c1C(=O)OC | 7 | -4 | 3 | 3 | 2 | -4
CC1CCN(C(=O)CN2C(=O)NC3(CCC(C)CC3)C2=O)CC1 (stereo not drawn) | 13 | -2 | -2 | 16 | 6 | -5
Oc1ccc(/C=N/Nc2nc(-c3cccnc3)nc3ccccc23)c(O)c1 | 25 | 25* | 1 | 3 | 1 | -3
COc1cc(/C=C2\SC(=S)N(CCCCC(=O)O)C2=O)ccc1OS(=O)(=O)c1ccc(C)cc1 | 3 | 13 | 10 | 30* | -40 | 9
Cc1nnc(NC(=O)CCSc2ccccc2)s1 | 13 | -1 | 1 | 27* | 0 | 0
CCN(CC)S(=O)(=O)c1cccc(C(=O)OCC(=O)NCc2ccccc2OC)c1 | 4 | 32* | -2 | 5 | -9 | 20
C[C@@H]1CN([C@H](C)CO)C(=O)c2cc(NC(=O)Cc3ccccc3)ccc2O[C@H]1CN(C)Cc1ccc(Oc2ccccc2)cc1 | -3 | 25* | 1 | 0 | -84 | 4
O=C(NCCC1CCCCN1S(=O)(=O)c1ccc(Cl)cc1)C(=O)NCCN1CCOCC1 (stereo not drawn) | 2 | 8 | -2 | 1 | 5 | -8
O=C(NCCCNc1ccc(C(F)(F)F)cc1[N+](=O)[O-])c1ccc(Cl)cc1 | 6 | 10 | -1 | 29* | -43 | -2
CCOC(=O)Oc1ccc2c(=O)c(Oc3cc(C)cc(C)c3)coc2c1 | -2 | 6 | -3 | -1 | 49* | 9
N#Cc1cccc(S(=O)(=O)NNC(=O)C23CC4CC(CC(C4)C2)C3)c1 | 9 | 5 | 2 | 26* | 3 | 3
COc1ccc(N(C(=O)Cn2nnc(-c3ccc(C)o3)n2)C(C(=O)NC2CCCC2)c2ccncc2)cc1 (stereo not drawn) | 2 | -1 | 1 | -4 | -5 | -6
O=C(Nc1ccc(F)cc1)Nc1ccc(N2CCCC2)c(S(=O)(=O)Nc2ccccc2Cl)c1 | -7 | 25* | -2 | -6 | -16 | -24
COC(=O)[C@]1(C)N[C@H](CN(C)C(=O)Nc2ccc(C(F)(F)F)cc2)[C@@H]2C(=O)N(C)C(=O)[C@@H]21 | 6 | 0 | -1 | 4 | -1 | -1
CCCCC1OC23CCCCC2C(C#N)(C(=N)O3)C1(C#N)C#N (stereo not drawn) | 26* | 5 | -1 | 30* | 23 | 36*
Cc1ccc(S(=O)(=O)NCC(=O)OCCOc2ccc(Br)cc2)cc1 | 12 | 13 | -1 | 30* | -14 | -2
CSc1cccc(NC(=O)CSc2ccc(Cl)cc2)c1 | 10 | 5 | 1 | 16 | -8 | 10
COc1ccc(CCN2C(=O)C3C(C2=O)C2C=CC3C23CC3)cc1OC (stereo not drawn) | -2 | 0 | 0 | 2 | 3 | -3
CN(C)c1cccc(C(=O)N2CCCC(CCC(=O)NCc3ccccc3F)C2)c1 (stereo not drawn) | 5 | 1 | 1 | 2 | 5 | 1
O=C(CSc1n[nH]c(=O)[nH]c1=O)Nc1c(Cl)cc(Cl)cc1Cl | 7 | 2 | 4 | 0 | 4 | -10
O=C(C[C@@H]1C/C=C\C[C@@H](Cc2ccc(F)cc2)C(=O)OC[C@@H]2CCCN2C1=O)NCCO | 4 | 0 | -3 | 47* | 2 | 3
CC1(O)C(=O)C=C2C=C(c3ccc(C#N)cc3)OC=C2C1=O (stereo not drawn) | . | 57* | . | . | . | .
CCN(CC)CCCn1c2c(c(SCC(=O)Nc3cccc4ccccc34)nc1=O)CCC2 | 36* | 3 | -1 | 34* | 36 | 32*
SMILES | PAFAH1B3 FP inh | pPAFAH inh | DAGLB inh | PAFAH1B2 inh | HTRA1 inh | PAFAH2 FP inh
Cc1c(NC(=O)COC(=O)COc2ccc(Nc3ccccc3)cc2)c(=O)n(-c2ccccc2)n1C | -2 | 25* | 0 | -2 | 21 | 4
O=C1CC(c2ccccc2)=NN1c1nc(-c2ccccc2)cs1 | 18 | 28* | 26 | 8 | -6 | 66*
CCOc1cc(C(=O)OCc2cccc(OC)c2OC)ccc1OCC(=O)N1CCOCC1 | -7 | 32* | 0 | 1 | 0 | 3
O=C(NCC1CCCO1)c1ccc2c(c1)N(Cc1ccccc1)CCS2 (stereo not drawn) | 7 | 13 | 1 | -2 | -1 | 1
Cc1cccn2c(=O)c(C=NCc3ccco3)c(Nc3ccc(SC(F)F)cc3)nc12 | -1 | 34* | 0 | 2 | 0 | -5
Cc1ccc(C(=O)OCC(=O)NCCC2=CCCCC2)cc1N | 0 | 9 | 0 | 6 | 2 | 2
COc1ccccc1CNC(=O)c1cccc(S(=O)(=O)N(C)c2ccccc2)c1 | 2 | -3 | -4 | 1 | -11 | 6
O=C(/C=C/c1ccc(S(=O)(=O)NCc2ccco2)cc1)NCc1ccccc1Cl | 4 | 32* | -4 | 7 | -24 | -4
Nc1nnc(CSCc2ccc(Cl)cc2)s1 | -7 | 1 | 1 | 28* | 2 | 7
Cc1ccc(S(=O)(=O)N2[C@@H](c3cccc(Cl)c3)C(C(=O)O)=CC[C@H]2c2cccs2)cc1 | 7 | -4 | 8 | 27* | -25 | 7
COc1ccc(C(=O)OCC(=O)NC(=O)NCc2ccccc2)cc1[N+](=O)[O-] | 7 | -3 | -1 | 7 | 12 | 10
CC[C@@H](NCCCn1ccc(NC(=O)OCc2ccccc2)nc1=O)c1ccccc1 | . | . | 0 | . | 0 | .
CC1=NN(c2ccc(C)c(C)c2)C(=O)/C1=C\C=C\c1ccc([N+](=O)[O-])o1 | 2 | 25* | 5 | -3 | 19 | 5
O=C(NC1CCCCC1)c1ccc2ccccc2c1O | . | . | -12 | . | -12 | .
CCOc1ncccc1C(=O)OCC(=O)NC1CCCCC1 | 8 | 31* | -2 | 3 | -7 | 79*
COC(=O)C(C)Oc1ccc2c3c(c(=O)oc2c1)CCCCC3 (stereo not drawn) | -1 | 28* | -4 | 1 | -2 | 3
COc1ccc(CCNC(=O)COC(=O)/C=C/c2ccc(OCC#N)c(OC)c2)cc1OC | -9 | 3 | 1 | 5 | 5 | 11
Cc1[nH]c2ccccc2c1/C=N/NC(=O)c1ccccc1 | 4 | 8 | -2 | 5 | 2 | 5
Nc1ccc(C(=O)O)cc1 | 3 | 4 | 0 | 5 | 8 | -3
CC1=NN2C(=N)/C(=C\c3cc(C)n(Cc4ccccc4)c3C)C(=O)N=C2S1 | . | 9 | . | . | . | .
NS(=O)(=O)c1ccc(NCc2c(F)cccc2Cl)cc1 | 4 | . | 0 | 9 | 4 | -9
O=C(O)c1cccc(S(=O)(=O)Nc2ccc3[nH]c(=O)[nH]c3c2)c1 | 8 | 6 | -1 | 4 | 2 | -1
C=CCn1c(-c2cccn(Cc3ccc(Cl)cc3Cl)c2=O)n[nH]c1=S | 5 | -6 | 0 | 29* | -3 | 2
